# Assay results from PubChem BioAssay AID624351 (Southern Research Specialized Biocontainment Screening …, 2012).
# Among all 2,400 compounds or so, about 1,400 (58%) were called active.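 How the source made its calls: active means inhibition of 30% or more at any tested dose; inconclusive means primary hits over the limit that were never retested; inactive means the rest.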 The set was probably picked from earlier hits. This is one part of the list.
# Test: coupled detection enzyme interference, dose response, artefact control for MgcRacGAP inhibitor project, biochemical, coupled enzyme counter-screen (AID 624351);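 further: signal is the ADP detection kit reading of free GDP without any GAP enzyme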;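 on inhibition: 0% = median positive control wells and 100% = median negative control wells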
# Conditions: ADP Hunter coupled enzyme counter-screen, fluorescence, no MgcRacGAP; series mostly up to 80 µM
SMILES,IC50,inhibition
CCOC(=O)c1[nH]c2ccc(F)cc2c1NC(=O)c1ccccc1C(=O)O,inactive,
NC(N)=N/N=C/c1ccc(Cl)cc1Cl,inactive,
COc1cc(OC)c(OC)cc1CN1CCN(Cc2ccc(SC)cc2)CC1,inactive,
COc1ccc(CN2CCN(Cc3ccc(Br)cc3)CC2)c(OC)c1OC,inactive,
Oc1ccc(Nc2ccnc3cc(Cl)ccc23)cc1,26.3 µM (active),
Clc1cc(Br)ccc1OCCOCCN1CCCC1,inactive,
COc1ccc(CN2CCCN(C)CC2)c(OC)c1C,inactive,
COc1cc(OC)c(CN2CCCN(C)CC2)cc1Br,inactive,
COc1cc(/C=N/NC(=O)NC23CC4CC(CC(C4)C2)C3)ccc1O,56.2 µM (active),
CCOc1cc(N2CCOCC2)c(OCC)cc1NCC(=O)N1CCN(Cc2ccccc2)CC1,inactive,
O=[N+]([O-])c1cc([N+](=O)[O-])c2nonc2c1Nc1ccc(O)cc1,44.7 µM (active),
CC(CN1CCN(Cc2ccccc2)CC1)c1ccccc1 (stereo not given),inactive,
CCOc1cc(/C=C2\C(=O)ON=C2c2ccccc2)cc(Br)c1O,inactive,
CCN(CC)S(=O)(=O)c1ccc(N/N=C/c2ccc(O)cc2)nc1,38 µM (active),
CN1CCN(CCCNCc2cn(CCC#N)c3ccccc23)CC1,inactive,
C=CCn1c(N/N=C/c2ccc(O)cc2)nc2ccccc2c1=O,66.7 µM (active),
COc1ccc(NC(C)c2cc(Cl)ccc2O)cc1 (stereo not given),61.5 µM (active),
O=[N+]([O-])c1cccc(CN2CCN(c3cccc4[nH]ccc34)CC2)c1,46.7 µM (active),
O=C(N/N=C/c1ccc(O)cc1)Nc1cccc2nsnc12,61.4 µM (active),
CCCCN(C)CCNC(=O)CSCc1ccc(C)cc1,inactive,
COc1cc(/C=N/NC(=O)c2cc[n+]([O-])cc2)ccc1O,35.7 µM (active),
CCOC(=O)c1c(C)[nH]sc1=S,44.3 µM (active),
C[n+]1ccc(/C=C/c2ccccc2O)c2ccccc21,inactive,
COc1cc(/C=C/C(=O)OCC(=O)N(CC(C)C)c2c(N)n(Cc3ccccc3)c(=O)[nH]c2=O)ccc1O,61.2 µM (active),
Cc1c(C(=O)N/N=C/c2ccc(O)cc2)sc(=S)n1C,inactive,
CN(c1ccccc1)S(=O)(=O)c1cccc(C(=O)NCCc2ccc(O)c(O)c2)c1,71 µM (active),
COc1ccc(NS(=O)(=O)c2cccc(C(=O)NN=Cc3ccc(O)c(OC)c3)c2)cc1,inactive,

SMILES,IC50,inhibition
CN(C(=S)NC(=O)C1CC1)c1ccc(O)cc1,inactive,
COc1ccc(/C=N/NC(=O)c2cc[n+]([O-])cc2)cc1O,35.3 µM (active),
COc1cc(/C=N/NC(=O)c2cccc(N3CCCC3=O)c2)ccc1O,34.1 µM (active),
COc1ccc(C)cc1NCc1cccc(OC)c1OC,70.3 µM (active),
Oc1ccc(C=NNc2ccccn2)c(O)c1,20.8 µM (active),
COc1cc(/C=C/C(=O)OCC(=O)NNC(=O)c2cc(Cl)ccc2OC)ccc1O,55.8 µM (active),
Cc1c(N=C2C=C(Br)C(=O)C(Br)=C2)c(=O)n(-c2ccccc2)n1C,24.2 µM (active),
COc1cc(/C=N/NC(=S)NC2CC3CCC2C3)ccc1O (stereo not given),55.3 µM (active),
CCN(CC)S(=O)(=O)c1ccc(N/N=C/c2ccc(O)cc2O)nc1,29.4 µM (active),
O=C1NC(=NCc2ccccc2)S/C1=C/c1ccc(O)cc1,20.1 µM (active),
COc1cccc(CN2CCN(Cc3cc(OC)c(OC)c(OC)c3)CC2)c1OC,inactive,
O=C(Nc1ccc(O)cc1)c1cc2n(n1)C(C(F)(F)F)CC(c1ccco1)N2 (stereo not given),28.7 µM (active),
Brc1csc(C=Nc2ccc3c(c2)OCCOCCOCCOCCO3)c1,70.1 µM (active),
OC1CNc2c(ccc3ccccc23)C1 (stereo not given),16.5 µM (active),
O=C(O)CCN1C(=O)/C(=C/c2ccc(-c3nc4ccccc4s3)o2)SC1=S,inactive,
Nc1nn2c(-c3ccccc3)cc(=O)[nH]c2c1N=Nc1ccc(O)cc1,70.9 µM (active),
COc1cc(/C=C/C(=O)OCC(=O)Nc2ccc3c(c2)OCCO3)ccc1O,29.2 µM (active),
Oc1ccc(/C=N\Nc2cc(N3CCOCC3)nc(N3CCOCC3)n2)c(O)c1,76.4 µM (active),
Cc1cc(C)c(C#N)c(SCS(=O)Cc2ccc(Cl)cc2)n1 (stereo not given),inactive,
COc1ccc(NC(=O)/C(Cl)=C(/Cl)S(=O)Cc2ccccc2)cn1 (stereo not given),inactive,
Cc1ccccc1SCC(=O)OCC(=O)Nc1ccc(N(C)C)cc1,81.6 µM (active),
COc1ccc(/C=N/n2c(-c3n[nH]c4c3CCC4)n[nH]c2=S)c(OC)c1OC,65.7 µM (active),
COc1cc(C=C2CN(C)C(=O)C2=O)ccc1O,25 µM (active),
Nc1ccc(N(c2ccccc2)c2ccc(N)cc2)cc1,9.3 µM (active),
CS(=O)(=O)Cc1nc2ccccc2oc1=O,74.1 µM (active),
CN(C)c1ccc(NC(=O)CCN2C(=O)c3cccc([N+](=O)[O-])c3C2=O)cc1,72.7 µM (active),
COc1cc(C(=S)NC2CCCCC2)ccc1O,36.7 µM (active),

SMILES,IC50,inhibition
O=c1ccn(-c2ccccc2)[nH]1,51.3 µM (active),
CCN(CC)c1ccc(/C=N\NC(N)=O)cc1,53.8 µM (active),
Cc1ccc(NC(=O)NC(=O)CN2CCN(c3ccc(O)cc3)CC2)c(C)c1,63.4 µM (active),
COc1cc(OC)cc(C(=O)N2CCN(Cc3ccccc3Br)CC2)c1,inactive,
COc1ccc(OC(=O)COc2ccc(C)cc2)cc1,inactive,
Fc1ccccc1Nc1n[nH]c(=S)s1,47.7 µM (active),
CN(C)c1ccc(C=Cc2cnccn2)cc1,53 µM (active),
COc1cccc(OC)c1OCCCCN1CCCC1,inactive,
Cc1cc2nc(/N=C(\N)NC(=O)N3c4ccccc4Sc4ccccc43)nc(C)c2cc1C,inactive,
CC1(C)OC(=O)C(=NNc2ccc(O)cc2)C(=O)O1,23.5 µM (active),
COc1cc(/C(C)=N/NC(=O)Cc2c(C)[nH][nH]c2=O)ccc1O,70.3 µM (active),
O=C1C=CC2(O[C@H](c3ccccc3)[C@@H](c3ccccc3)O2)[C@H](Sc2ccccc2O)C1,inactive,
CC1(C)O[C@@H]2[C@H](O1)[C@@H](COS(=O)(=O)O)O[C@H]2n1c(=S)[nH]c2c(=O)[nH]c(N)nc21,55.7 µM (active),
CCOC(=O)C1CCCN(C2=NC(=O)/C(=C/c3ccc(O)c(OCC)c3)S2)C1 (stereo not given),29.8 µM (active),
O=C(/C=C/c1ccc([N+](=O)[O-])cc1)/C=C/c1ccco1,inactive,
Nc1cc(Br)c(N)c(Br)c1,10.6 µM (active),
Oc1ccc2ccccc2c1Br,15.8 µM (active),
Cc1cccc(NC2=C(C#N)C(=O)NC3(CCCC3)S2)c1,inactive,
O=C(N/N=C/c1ccc(O)c(O)c1)C1c2ccccc2Oc2ccccc21,51 µM (active),
c1cc2c(cc1CNc1ccc(N3CCOCC3)cc1)OCO2,4.31 µM (active),
COc1cccc(CNCc2ccco2)c1O,inactive,
O=C(Nc1ccc(O)cc1)c1cccc(Oc2ccc([N+](=O)[O-])cc2)c1,48.2 µM (active),
Oc1ccc(-c2csc(Nc3cccnc3)n2)cc1,15.8 µM (active),
COc1cc2cc(NC(C)=O)cc(NCc3ccccc3)c2cc1OC,61 µM (active),
O=S(=O)(O)c1cc(O)c(N=Nc2ccc(O)cc2O)c2ccccc12,30.7 µM (active),
CC1=NN(c2cccc(C(=O)O)c2)C(=O)/C1=C\C=C\c1ccco1,inactive,
O=C(O)c1cccc2cccc(-c3c4ccc(=O)c(O)c-4oc4c(O)c(O)ccc34)c12,inactive,

SMILES,IC50,inhibition
COc1cc(N2C(=O)C=CC2=O)ccc1N1C(=O)C=CC1=O,inactive,
Brc1cccc(OCCN2CCOCC2)c1,inactive,
CCOc1cc(/C=N/N2CCN(Cc3ccccc3)CC2)ccc1O,78.5 µM (active),
COc1ccc(NC2CCCN(C(=O)c3ccccc3C(F)(F)F)C2)cc1 (stereo not given),76.2 µM (active),
O=[N+]([O-])c1cccc(SSc2cccc([N+](=O)[O-])c2)c1,inactive,
COc1ccc(C2NC(c3ccc(OC)cc3OC)C(C)C(=O)C2C)c(OC)c1 (stereo not given),inactive,
O=C(O)c1cc(N2C(=O)C=CC2=O)cc(N2C(=O)C=CC2=O)c1,inactive,
CCN(CC)S(=O)(=O)c1ccc(C)c(NC(=O)CN2CCN(Cc3ccccc3)CC2)c1,inactive,
Nc1ccc2cc3[nH]c4cc(N)ccc4c3nc2c1,inactive,
COc1cc(/C=N/N(C)c2ccccc2)ccc1O,17.3 µM (active),
Cc1cc(C)nc(N/N=C/c2c[nH]c3ccccc23)n1,55.4 µM (active),
CCS(=O)(=O)NC(C)C(c1cccs1)N1CCN(c2ccc(OC)cc2)CC1 (stereo not given),81.8 µM (active),
Nc1c(/C=C2/C=CC(=O)C(O)=C2)c(=O)nc2sc(CC(=O)N3CCOCC3)nn12,67.8 µM (active),
O=S(=O)(c1ccc2ccccc2c1)N1CCN(c2ccc(O)cc2)CC1,39.5 µM (active),
O=C1N=c2ccccc2=C1c1sc(Nc2ccc(O)cc2)nc1O,inactive,
CCOc1c(Cl)cc(CNc2ccc(N3CCCC3)cc2)cc1OC,,-9.27% [at 5 µM] (inactive)
Cc1cc2[nH]c3c4ccccc4nc(C)c3c2cc1C,inactive,
CCOc1cc(/C=C2/N=C(C)C(C(=O)OC)=C2O)ccc1O,29.6 µM (active),
COc1ccc(CNCc2cccc(OC)c2OC)cc1Br,inactive,
O=c1c2cc(F)ccc2sn1-c1ccccc1Cl,inactive,
Cc1ccn2c(=S)[nH]nc2c1,46.7 µM (active),
CCN(CC)c1ccc(N=Cc2ccccc2[N+](=O)[O-])cc1,27.2 µM (active),
COc1ccc(NC2CCCN(C(=O)CCN3CCCO3)C2)cc1 (stereo not given),inactive,
O=C(COC(=O)c1c2c(nc3ccccc13)/C(=C/c1ccco1)CC2)NC1CCCC1,inactive,
